Source: PubChem BioAssay
Activity calls are given as the source filed them. Unless noted, how the calls were made is not given here.

Key:
[1] = A549 cell viability effects, profiling panel, calcein-AM fluorescence, 48 h, basal (AID 1162); details: higher = more signal; further: test concentration not given here
[2] = adipocyte viability effects, profiling panel, cell-based, 3T3-L1 adipocytes, calcein-AM fluorescence, 48 h, basal (AID 1163); details: 3T3-L1 adipocytes viability, higher = more signal; further: test concentration not given here
[3] = HepG2 cell viability effects, profiling panel, calcein-AM fluorescence, 48 h, basal (AID 1164); details: higher = more signal; further: test concentration not given here
[4] = MM1S cell viability effects, profiling panel, calcein-AM fluorescence, 48 h, basal (AID 1165); details: higher = more signal;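 further: viability of MM1S multiple myeloma cells under basal unstimulated conditions; test concentration not given here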
[5] = basal RPMI8226 viability, no added stimulus, profiling panel, cell-based, calcein-AM fluorescence, 48 h, PK04 Diversity Set (AID 1166); details: RPMI8226 myeloma viability, higher = more signal;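 further: cells grown under basal conditions without added stimulus; test concentration not given here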
[6] = basal HepG2 mitochondrial membrane potential changes, profiling panel, cell-based, JC-1 fluorescence, 24 h, 100 nL compound (AID 1167); details: higher = more signal; further: test concentration not given here
[7] = basal 3T3-L1 adipocyte mitochondrial potential changes, profiling panel, cell-based, JC-1 fluorescence, 3T3-L1 adipocytes, 24 h, 100 nL compound (AID 1168); details: JC-1 mitochondrial fluorescence, higher = more signal, called active from +8 up or from −8 down; further: test concentration not given here
[8] = basal RPMI8226 mitochondrial membrane potential changes, profiling panel, cell-based, JC-1 fluorescence, 24 h, 100 nL compound (AID 1169); details: RPMI8226 myeloma, JC-1 mitochondrial potential fluorescence, higher = more signal; further: test concentration not given here
[9] = basal MM1S mitochondrial membrane potential changes, profiling panel, cell-based, JC-1 fluorescence, 24 h, 100 nL compound (AID 1170); details: higher = more signal; further: test concentration not given here
[10] = A549 lung cancer cell viability effects, profiling panel, resazurin fluorescence, 24 h, PK04 Diversity Set (AID 1171); details: higher = more signal, called active from +8 up or from −8 down; further: test concentration not given here
[11] = HepG2 liver cancer cell viability effects, profiling panel, resazurin fluorescence, 24 h, PK04 Diversity Set (AID 1172); details: higher = more signal; further: test concentration not given here
[12] = basal S. cerevisiae growth modulation, no modifier, primary screen, OD600, strain BY4716, 24 h, basal condition (AID 1173); details: OD600, 24 h, higher = more signal, called active from +8 up or from −8 down
[13] = MM1S myeloma cell viability, profiling panel, resazurin fluorescence, basal, 24 h, PK04 Diversity Set (AID 1174); details: higher = more signal, called active from +8 up or from −8 down;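 further: MM1S multiple myeloma cell line; test concentration not given here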
[14] = target: Dihydroorotate dehydrogenase (quinone), mitochondrial (Plasmodium falciparum (isolate 3D7)) (UniProt Q08210); assay: PfDHODH enzyme inhibitors, primary screen, biochemical, C-terminal His tag, absorbance 600 nm (AID 1175); details: DCIP absorbance 600 nm, higher = more signal, called active from +8 up or from −8 down;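 further: recombinant parasite enzyme with a five histidine tag at its C terminus; test concentration not given here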
[15] = P. aeruginosa biofilm formation inhibitors, primary screen, strain PAO1, LB-PBS medium, absorbance 600 nm (AID 1176); further: test concentration not given here; details: P. aeruginosa PAO1 growth/biofilm, A600, 12 h; higher = more signal
[16] = S. cerevisiae RM11-1a growth modifiers, primary screen, strain RM11-1a, OD600, basal, 24 h (AID 1177); details: OD600, 24 h, higher = more signal, called active from +8 up or from −8 down;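 further: cultures grown under basal conditions with no added stressor; test concentration not given here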
[17] = E. coli acrAB mutant growth effects, primary screen, E. coli filamentation inducers, strain DRC39, OD650, 24 h (AID 1178); details: higher = more signal, called active from +8 up or from −8 down;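 further: growth measured as culture turbidity by optical density at 650 nm; test concentration not given here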
[18] = E. coli acrAB mutant growth effects, primary screen, E. coli filamentation inducers, strain DRC39, OD650, 48 h (AID 1179);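 further: screen aims at cell division blockers that make cells filament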; details: E. coli DRC39 delta-acrAB growth, higher = more signal, called active from +8 up or from −8 down
[19] = RPMI8226 myeloma cell viability, profiling panel, resazurin fluorescence, basal, 24 h, PK04 Diversity Set (AID 1180); details: higher = more signal;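 further: RPMI8826 multiple myeloma cell line at 5000 cells per well; test concentration not given here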
[20] = target: E3 ubiquitin-protein ligase XIAP (Homo sapiens) (UniProt P98170); assay: XIAP binders, primary screen, biophysical, small-molecule microarray, fluorescence 635 nm (AID 1181); details: small-molecule microarray binding, higher = more signal;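 further: score merges 667 nm emission and signal to noise over triplicate slides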
Chain of E3 ubiquitin-protein ligase XIAP (Homo sapiens) (P98170 whole entry, looked up): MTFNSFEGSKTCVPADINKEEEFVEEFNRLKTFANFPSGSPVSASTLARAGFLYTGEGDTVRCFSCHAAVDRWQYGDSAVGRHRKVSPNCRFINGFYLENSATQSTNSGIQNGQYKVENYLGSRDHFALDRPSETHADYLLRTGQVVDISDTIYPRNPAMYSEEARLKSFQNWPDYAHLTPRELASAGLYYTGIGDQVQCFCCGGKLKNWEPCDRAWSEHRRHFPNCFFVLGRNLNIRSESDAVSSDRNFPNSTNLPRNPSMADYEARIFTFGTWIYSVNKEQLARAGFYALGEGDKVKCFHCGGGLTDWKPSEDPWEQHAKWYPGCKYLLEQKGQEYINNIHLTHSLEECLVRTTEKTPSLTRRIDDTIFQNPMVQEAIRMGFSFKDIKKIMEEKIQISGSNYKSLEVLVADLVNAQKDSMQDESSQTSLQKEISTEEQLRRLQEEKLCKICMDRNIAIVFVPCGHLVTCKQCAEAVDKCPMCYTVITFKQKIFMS

Chain of Dihydroorotate dehydrogenase (quinone), mitochondrial (Plasmodium falciparum (isolate 3D7)) (Q08210 whole entry, looked up): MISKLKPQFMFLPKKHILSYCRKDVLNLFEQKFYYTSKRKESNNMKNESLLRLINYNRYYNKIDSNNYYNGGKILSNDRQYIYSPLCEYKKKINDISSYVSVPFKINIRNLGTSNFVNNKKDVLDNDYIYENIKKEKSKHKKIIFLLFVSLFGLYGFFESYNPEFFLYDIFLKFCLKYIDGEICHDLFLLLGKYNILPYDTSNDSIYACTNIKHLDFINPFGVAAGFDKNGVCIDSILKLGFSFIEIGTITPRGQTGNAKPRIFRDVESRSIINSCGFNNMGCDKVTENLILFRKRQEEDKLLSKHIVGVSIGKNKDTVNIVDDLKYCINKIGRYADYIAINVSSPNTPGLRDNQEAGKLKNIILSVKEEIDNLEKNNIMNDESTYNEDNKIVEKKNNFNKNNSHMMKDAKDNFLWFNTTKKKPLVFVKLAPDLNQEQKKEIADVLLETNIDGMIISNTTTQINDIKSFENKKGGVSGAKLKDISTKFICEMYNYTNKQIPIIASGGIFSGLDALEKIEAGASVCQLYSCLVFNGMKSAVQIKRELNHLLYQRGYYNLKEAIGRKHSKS

Row | SMILES | z-score [1] | z-score [2] | z-score [3] | z-score [4] | z-score [5] | z-score [6] | z-score [7] | z-score [8] | z-score [9] | z-score [10] | z-score [11] | z-score [12] | z-score [13] | composite z-score [14] | z-score [15] | z-score [16] | z-score [17] | z-score [18] | z-score [19] | composite z-score [20]
1 | CC(CCN1CCCCc2nc(C)c(C)cc21)=NO[C@H](C)c1cn([C@H](CO)Cc2ccccc2)nn1 | 0.277 | 0.72 | -0.386 | 0.607 | -1.4 | -0.969 | -2.1 (inactive) | 0.686 | -0.457 | -0.0266 (inactive) | -0.605 | -0.241 (inactive) | 0.0783 (inactive) | 0.301 (inactive) | -0.503 (inactive) | -0.134 (inactive) | -0.894 (inactive) | -0.488 (inactive) | 0.594 | 0.0595
2 | COC(=O)CC=C[C@@H](C)[C@@H](C=NOCC[C@@H]1C=C[C@H](OC(C)=O)[C@@H](COC(C)=O)O1)NS(=O)(=O)c1ccc(C)cc1 | 0.498 | 0.037 | -0.726 | 0.212 | -0.128 | -0.716 | -1.63 (inactive) | 0.533 | 0.0173 | -0.364 (inactive) | -0.564 | 0.705 (inactive) | -0.602 (inactive) | 0.33 (inactive) | 0.453 (inactive) | 0.193 (inactive) | 0.336 (inactive) | 0.402 (inactive) | -0.393 | 0.0374
3 | CCOC(=O)[C@H](CC(C)C)NC(=O)CCC1CC(OC(=O)NCc2ccc3c(c2)OCO3)CC2(CCCC(COC(=O)NCC3CCCCC3)O2)O1 (stereo not given in full) | 1.2 | -0.721 | -0.991 | -1.2 | 0.599 | 0.498 | 0.368 (inactive) | -0.247 | -0.972 | 1.26 (inactive) | 0.471 | 0.105 (inactive) | 1.4 (inactive) | -0.19 (inactive) | -0.0326 (inactive) | 0.494 (inactive) | 0.536 (inactive) | 0.0926 (inactive) | 1.32 | -0.0053
4 | COc1cccc([C@H]2Oc3ccc(OC)cc3C(=NO[C@@H](C)c3cn([C@H](CO)Cc4ccccc4)nn3)[C@@H]2O)c1 | -0.53 | 1.3 | -0.55 | 0.738 | -0.631 | -1.22 | -1.1 (inactive) | -0.722 | 0.339 | -0.819 (inactive) | -1.02 | -0.0439 (inactive) | -0.162 (inactive) | 0.757 (inactive) | -0.102 (inactive) | -0.0779 (inactive) | -0.712 (inactive) | -2.86 (inactive) | 0.22 | -0.0367
